Laboratory results reported in PubChem BioAssay AID1159580 (chemical genetic matrix, 2015).
Where “and” joins values, the source holds several entries; their conditions need not be identical. Equal values may be shown once. Hit rate of the full screen: of about 5,500 compounds, about 2,000 (36%) were called active. Inconclusive results (about 18%) are left out. Cut-off read from the data, not from the text of the source: active = normalized growth mostly below about 0.91 (no sharp cut-off); inconclusive = no clear call, values can overlap the other calls; inactive = mostly above about 0.92. The list shows a part of the results.

Assay: chemical genetic growth profiling, strain panel (AID 1159580);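 note: tested at 20 µM; growth read once vehicle control cultures reached saturation at 30 °C; 1 = growth at the plate median or of vehicle wells; lower values mean less growth of the strain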
Settings: S. cerevisiae deletion strains, growth OD

Measured: normalized growth

CCN(Cc1ccncc1)C(=O)C(CO)c1ccccc1 (stereo unspecified)
inactive: locus YAL013W, strain DEP1, stronger effect = lower value 0.993 and 0.979 | locus YAL021C, strain ccr4, stronger effect = lower value 1.04 | locus YAL026C, strain drs2, stronger effect = lower value 1.03 | locus YAL030W, strain snc1, stronger effect = lower value 1.02 | locus YAL040C, strain CLN3, stronger effect = lower value 0.996 | locus YBL061C, strain skt5, stronger effect = lower value 1.02 | locus YBR009C, strain hhf1, stronger effect = lower value 1.03 | locus YBR021W, strain FUR4, stronger effect = lower value 1.01 | locus YBR023C, strain chs3, stronger effect = lower value 1.03 | locus YBR171W, strain sec66, stronger effect = lower value 1.04 | locus YBR229C, strain ROT2, stronger effect = lower value 0.996 | locus YBR231C, strain swc5, stronger effect = lower value 1.03 | locus YBR279W, strain paf1, stronger effect = lower value 1.01 | locus YCL011C, strain gbp2, stronger effect = lower value 1.02 | locus YCL016C, strain dcc1, stronger effect = lower value 1.03 | locus YCL029C, strain bik1, stronger effect = lower value 0.973 | locus YCL061C, strain MRC1 (second series), stronger effect = lower value 1.01 | locus YCL061C, strain MRC1, stronger effect = lower value 1.03 | locus YCL069W, strain vba3, stronger effect = lower value 1.03 | locus YCR088W, strain abp1, stronger effect = lower value 1.02 | locus YDL005C, strain med2, stronger effect = lower value 1.04 | locus YDL035C, strain GPR1, stronger effect = lower value 1 | locus YDL040C, strain nat1, stronger effect = lower value 1.02 | locus YDL074C, strain BRE1, stronger effect = lower value 0.989 | locus YDL101C, strain DUN1, stronger effect = lower value 0.987 | locus YDL134C, strain PPH21, stronger effect = lower value 0.999 | locus YDL185W, strain tfp1, stronger effect = lower value 0.964 | locus YDL192W, strain arf1, stronger effect = lower value 0.976 | locus YDR001C, strain nth1, stronger effect = lower value 1.02 | locus YDR069C, strain doa4, stronger effect = lower value 1.04 | locus YDR101C, strain arx1, stronger effect = lower value 0.985 | locus YDR137W, strain rgp1, stronger effect = lower value 1.07 | locus YDR150W, strain NUM1, stronger effect = lower value 0.994 | locus YDR159W, strain sac3, stronger effect = lower value 1.03 | locus YDR162C, strain NBP2, stronger effect = lower value 0.985 | locus YDR195W, strain ref2 1.02 | locus YDR297W, strain sur2, stronger effect = lower value 1.02 | locus YDR318W, strain mcm21, stronger effect = lower value 0.989 | locus YDR334W, strain swr1, stronger effect = lower value 1.03 | locus YDR335W, strain msn5, stronger effect = lower value 1.04 | locus YDR363W, strain ESC2, stronger effect = lower value 0.991 | locus YDR388W, stronger effect = lower value 0.993 | locus YDR392W, strain spt3, stronger effect = lower value 0.987 | locus YDR502C, strain sam2, stronger effect = lower value 1.01 | locus YEL003W, strain gim4, stronger effect = lower value 1.01 | locus YEL037C, strain rad23, stronger effect = lower value 1.02 | locus YEL061C, strain CIN8 (second series), stronger effect = lower value 1.03 | locus YEL061C, strain CIN8, stronger effect = lower value 0.995 | locus YER002W, strain NOP16, stronger effect = lower value 0.994 | locus YER015W, strain faa2, stronger effect = lower value 1.01 | locus YER016W, strain bim1, stronger effect = lower value 1.03 | locus YER110C, stronger effect = lower value 0.988 | locus YER111C, strain swi4, stronger effect = lower value 1.03 | locus YER155C, strain BEM2 (second series), stronger effect = lower value 1.03 | locus YER155C, strain BEM2, stronger effect = lower value 0.994 | locus YER167W, strain BCK2, stronger effect = lower value 0.989 | locus YFR010W, strain ubp6, stronger effect = lower value 1.02 | locus YGL078C, strain dbp3, stronger effect = lower value 1 | locus YGL086W, strain mad1, stronger effect = lower value 1 | locus YGL167C, strain pmr1, stronger effect = lower value 1.02 | locus YGL173C, strain kem1, stronger effect = lower value 1.04 | locus YGL227W, strain vid30, stronger effect = lower value 1.04 | locus YGL240W, strain doc1, stronger effect = lower value 1.03 | locus YGL248W, strain PDE1, stronger effect = lower value 1 | locus YGL253W, strain hxk2, stronger effect = lower value 1.02 | locus YGR078C, strain PAC10, stronger effect = lower value 0.989 | locus YGR135W, strain pre9, stronger effect = lower value 0.994 | locus YGR229C, strain SMI1, stronger effect = lower value 0.997 | locus YGR252W, strain gcn5, stronger effect = lower value 1.11 | locus YHR013C, strain ard1, stronger effect = lower value 1.05 | locus YHR027C, strain rpn1, stronger effect = lower value 1.05 | locus YHR030C, strain SLT2, stronger effect = lower value 0.981 and 1 | locus YHR079C, strain IRE1 (second series), stronger effect = lower value 0.984 | locus YHR079C, strain IRE1, stronger effect = lower value 0.989 | locus YHR094C, strain hxt1, stronger effect = lower value 0.977 | locus YHR129C, strain ARP1, stronger effect = lower value 0.993 | locus YHR142W, strain chs7, stronger effect = lower value 1.02 | locus YHR200W, strain rpn10, stronger effect = lower value 0.992 | locus YIL066C, strain RNR3, stronger effect = lower value 0.997 | locus YIL073C, strain SPO22, stronger effect = lower value 0.926 | locus YIL125W, strain kgd1, stronger effect = lower value 0.984 | locus YIR030C, strain dcg1, stronger effect = lower value 1 | locus YJL092W, strain hpr5, stronger effect = lower value 1.02 | locus YJL095W, strain BCK1 (second series), stronger effect = lower value 1.01 | locus YJL095W, strain BCK1, stronger effect = lower value 0.972 and 1.01 | locus YJL115W, strain asf1, stronger effect = lower value 1.04 | locus YJL129C, strain trk1, stronger effect = lower value 1.04 | locus YJL134W, strain LCB3, stronger effect = lower value 0.995 | locus YJL154C, strain vps35, stronger effect = lower value 1.02 | locus YJL164C, strain tpk1, stronger effect = lower value 1.02 | locus YJL166W, strain qcr8, stronger effect = lower value 1.02 | locus YJL168C, strain set2, stronger effect = lower value 0.983 | locus YJL187C, strain SWE1 (second series), stronger effect = lower value 0.979 | locus YJL187C, strain SWE1, stronger effect = lower value 1.02 | locus YJR043C, strain POL32, stronger effect = lower value 0.988 | locus YJR066W, strain TOR1, stronger effect = lower value 0.95
